Rows were chosen to be rich in hits. Some 3.9% of all compounds tested hit in one or more screens of this group.
HSF1 inh: HSF1 inhibition. NIH3T3-HGL HSE-luciferase, MG132-induced, luminescence 8 h; hits give low values. activity change, negative = inhibition, % at 7.5 µM (by protocol). hit rate 0.77% among 300,000. AID 2098;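 active means more than half of replicate wells show activity change below -50%, luminescence cut by over half; inconclusive means some wells, but at most half, below -50%; inactive means no replicate well below -50%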;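 further: luciferase reports HSF-1 transcriptional activity via heat shock element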
MITF TRPM1 HTS: MITF TRPM1 promoter activation in melanoma cells; SK-MEL-5 TRPM1-promoter luciferase, 24 h; % of positive control, neutral wells = 0; activation, % at 12.5 µM; hit rate 0.75% among 300,000; AID 588334;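 active means mean activation of at least 80% with every replicate also reaching 80%; inconclusive means mean reaches 80% but some replicate falls short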
esBAF inh: blocks esBAF chromatin remodeling in mouse ES cells. Bmi1-luciferase knock-in reporter, 24 h; 100% = twice the neutral-well signal. reporter increase, % at 12.5 µM. hit rate 2% among 350,000. AID 602393; in the data active means activation above about 40%; inconclusive means no clear call, values can overlap the other calls;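 further: a rise in the Bmi1 reporter signal indicates esBAF inhibition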
HSF1 activator: increases HSF-1 driven luciferase reporter signal; activation, % at 9 µM; AID 504408; hit rate 1.7% among 300,000; NIH3T3-HGL HSF-1 luciferase reporter, MG132, 8 h; 100% = twice DMSO control signal;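 active means mean replicate activation of at least 50% with a set share of replicates each reaching 50%; inconclusive means only one of those two conditions met; inactive means mean below 50% and too few replicates reaching it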
Wnt bcat act: activates Wnt/beta-catenin signaling in a reporter cell assay; activator, plate reader; activation, % at 9.35 µM; hit rate 1.2% among 300,000; in the data active means activation above about 30%, passing the limit was not always enough; inconclusive means no clear call, values can overlap the other calls
Numbers stand for hits; . = inactive; ? = inconclusive; / = no result shown.

SMILES | HSF1 inh | MITF TRPM1 HTS | esBAF inh | HSF1 activator | Wnt bcat act
O=C(c1cc(COc2c(F)cccc2F)on1)N1C[C@H]2CC[C@H]1C2 | . | . | 92 | 56 | 34
Cc1noc(C)c1NC(=O)N1C[C@@H](O)COC[C@@H]2O[C@H](CC(=O)NCC3CCCCC3)CC[C@H]21 | / | / | . | / | /
COc1ccc(CNC(=O)COC(=O)CCC(=O)c2cccs2)cc1 | . | . | . | . | 39.3
Brc1ccc2nc(N3CCN(c4ccccc4)CC3)sc2c1 | . | . | . | 73 | .
CSc1ccccc1OCc1cc(C(=O)N[C@H]2CCCCNC2=O)no1 | . | 96 | 66 | ? | .
N#C/C(=C\c1cccs1)C(=O)NCC1CCCO1 (configuration not stated) | . | / | . | . | 39
CN1C(=O)c2cc(NC(=O)c3ccccc3)ccc2OC[C@@H]2O[C@H](CC(=O)NCC3CC3)CC[C@H]21 | / | / | . | / | /
CN(C)Cc1c(C(=O)N/N=C/c2ccc(OCc3c(F)cccc3Cl)cc2)nnn1-c1nonc1N | . | . | . | 108 | .
O=C(C[C@@H]1C=C[C@H](NC(=O)C2CCC2)[C@H](CO)O1)NCc1ccccc1Cl | / | / | . | / | /
O=C(c1ccc(F)cc1)c1ccc(N2CCCCC2)cc1 | . | 103.0 | . | 63.9 | 39.8
C[C@@H]1CN([C@@H](C)CO)C(=O)c2cc(-c3ccc(C(=O)N(C)C)cc3)cnc2O[C@H]1CN(C)C | / | / | . | / | /
CCCN(CCC)CCCNC(=O)c1ccc2c(Cl)c3c(nc2c1)CCC3 | . | / | . | . | .
CCCC(=O)Nc1ccc(C(=O)COC(=O)C2=COCCO2)cc1 | / | . | / | / | .
COc1ccccc1N1CCN(C2=Nc3cccc4cccc2c34)CC1 | . | 95 | . | . | .
O=C(COC(=O)c1ccc(Cl)nc1)c1ccc2c(c1)OCCO2 | . | . | / | 65 | .
COCC(=O)Nc1ccc2c(c1)C(=O)N(C)C[C@@H](OC)[C@@H](C)CN[C@H](C)CO2 | / | / | . | / | /
COc1cc(/C=C2/C(=N)N3N=C(CC(=O)N4CCOCC4)SC3=NC2=O)ccc1OCc1ccccc1F | . | . | . | . | /
Cc1ccc(CN(C)C(=O)c2ccc(S(=O)(=O)N3CCCCCC3)cc2)o1 | / | . | . | / | 35.6
Cc1cc(C(=O)CN2CCC(C)CC2)c(C)n1-c1ccccc1F | -72.8 | . | / | . | .
COC(=O)C1=C(N)Oc2c(oc(CO)cc2=O)C1c1ccc(F)cc1 (configuration not stated) | . | / | / | . | 40
COc1ccc(N(CC(=O)NC2CC3CCC2C3)S(=O)(=O)c2ccc(C)cc2)cc1Cl (configuration not stated) | / | / | / | / | 51
Cc1ccc(-n2nc3cc(C)c(NC(=S)NC(=O)/C=C/c4ccco4)cc3n2)cc1 | . | . | / | . | .
CCOC(=O)CCc1c(C)nc2cc(-c3ccc(Cl)cc3)[nH]n2c1=O | . | . | . | . | .
S=C(NCCc1cccc(Cl)c1)NC1CCCCC1 | . | . | 65.8 | . | .
COc1ccccc1N1CCN(/N=C/C(Cl)=C/c2ccccc2)CC1 | . | / | / | 54.5 | 45.4
SMILES | HSF1 inh | MITF TRPM1 HTS | esBAF inh | HSF1 activator | Wnt bcat act
Clc1ccc(-n2c(SC/C=C/c3ccccc3)nnc2-c2cccnc2)cc1 | . | . | . | 69 | /
COc1cc(NC(=O)c2cccs2)c(C(=O)OCC(=O)c2cc(C)n(-c3ccccc3)c2C)cc1OC | . | . | . | . | /
O=C(Nc1ccccc1F)Nc1ccc([N+](=O)[O-])cc1Cl | . | . | / | . | 42.8
COc1ccc2[nH]c(=O)c(CNc3cccc(C)c3)cc2c1 | . | . | 56 | . | /
CCc1ccc(C(c2c(C)nn(-c3ccccc3)c2N)c2c(C)nn(-c3ccccc3)c2N)cc1 | . | . | / | . | .
Fc1ccc(N2CCN(Cc3ccccn3)CC2)cc1 | . | . | / | . | 40
CC1(C)CC(NC(=O)COc2ccc(Br)cc2Cl)CC(C)(C)N1 | . | . | . | . | .
Cc1cc(/C=C2/C(=O)NN(c3ccccc3)C2=O)c(C)n1-c1cccc(O)c1 | -63 | . | / | . | .
O=C(CC(F)(F)F)N1C[C@H]2[C@@H](c3ccccc31)[C@H](CO)N2CC1CCCCC1 | / | / | . | / | /
O=C(Nc1ccc(NC(=O)C2CC2)nc1)c1cnccn1 | . | . | . | . | 48.6
COCC(=O)N(C)C[C@@H]1Oc2ncc(C#CC3(O)CCCC3)cc2C(=O)N([C@@H](C)CO)C[C@@H]1C | / | / | . | / | /
Cc1snc(SCC(=O)c2ccc(Cl)cc2)c1C#N | . | 126 | . | . | /
O=C(Nc1cccn(Cc2c(Cl)cccc2Cl)c1=O)c1ccc(Cl)cc1Cl | . | / | . | . | /
CO[C@H]1CN(C)C(=O)c2cc(NC(=O)Nc3ccccc3F)ccc2OC[C@@H](C)NC[C@H]1C | / | / | . | / | /
O=C(Cn1ncc(Cl)c(Cl)c1=O)c1ccc2c(c1)OCCO2 | / | / | / | / | .
COc1ccc(NC(=O)Nc2ccc3c(c2)C(=O)N([C@H](C)CO)C[C@H](C)[C@H](CN(C)S(=O)(=O)c2c(C)noc2C)OCCCC[C@@H](C)O3)cc1 | / | / | . | / | /
CC(C)NC(=O)N(C)C[C@@H]1Oc2ncc(-c3cccc(C#N)c3)cc2C(=O)N([C@@H](C)CO)C[C@H]1C | / | / | . | / | /
C[C@H](CO)N1C[C@H](C)[C@@H](CN(C)C(=O)C2CCC2)Oc2cc(-c3ccc(C(=O)N(C)C)cc3)ccc2S1(=O)=O | / | / | . | / | /
CC(C)NC(=O)N(C)C[C@H]1Oc2c(NC(=O)Nc3cccc4ccccc34)cccc2C(=O)N([C@@H](C)CO)C[C@@H]1C | / | / | . | / | /
CC(C(=O)NN=C(c1ccccc1)c1ccccc1)N1CCCC1 (configuration not stated) | . | . | / | 55 | .
Nc1nc(-c2ccc3c(c2)OCCO3)cs1 | . | ? | 51 | . | /
CCC(=O)N[C@H]1CC[C@H](CC(=O)NCCN2CCCCC2)O[C@@H]1CO | / | / | . | / | /
C[C@@H]1CN([C@H](C)CO)S(=O)(=O)c2ccc(C3=CCCCC3)cc2O[C@@H]1CN(C)Cc1ccccn1 | / | / | . | / | /
O=Cc1ccc(N2CCCC2)o1 | . | . | / | . | .
COc1ccccc1N1CCN(/N=C\c2ccccc2)CC1 | . | / | . | . | .
SMILES | HSF1 inh | MITF TRPM1 HTS | esBAF inh | HSF1 activator | Wnt bcat act
COc1cc(OC)c(OC)cc1CN(C)CCc1ccccn1 | . | . | . | 74 | /
CCN(CC)S(=O)(=O)c1cccc(NC(=O)CCNC(=O)NC23CC4CC(CC(C4)C2)C3)c1 | -65.7 | . | . | . | /
C[C@@H]1CN([C@H](C)CO)C(=O)c2cc(NC(=O)Nc3ccc4c(c3)OCO4)ccc2O[C@@H](C)CCCCO[C@H]1CN(C)C(=O)c1ccccc1 | / | / | . | / | /
O=C(Nc1ccc(Cl)cn1)c1ccc(COc2ccccc2Br)o1 | . | . | 87.7 | . | .
COc1cccc(CNc2ccc(Br)cn2)c1O | . | . | . | 272 | /
CCOC(=O)/C(=C\c1ccc(N2CCC(c3ccccc3)=N2)cc1)C(C)=O | / | . | . | / | .
O=C(/C=C/c1c(F)cccc1Cl)Nc1ccncc1 | . | . | 62 | 69 | /
O=C1C2CC=C(Cl)CC2C(=O)N1CNc1ccccn1 (configuration not stated) | . | . | . | . | /
